# Source: PubChem BioAssay
# Target: NADPH oxidase 5 (Homo sapiens) (UniProt Q96PH1)
# Assay: compounds shifting NOX5 Amplex Red fluorescence – cell-based, HEK293-NOX5, NOX inhibitor project, primary screen (AID 1161)
# Settings: HEK293-NOX5, ionomycin, 45 min, higher = more signal
# NADPH oxidase 5 (Homo sapiens), sequence (Q96PH1 whole entry, looked up): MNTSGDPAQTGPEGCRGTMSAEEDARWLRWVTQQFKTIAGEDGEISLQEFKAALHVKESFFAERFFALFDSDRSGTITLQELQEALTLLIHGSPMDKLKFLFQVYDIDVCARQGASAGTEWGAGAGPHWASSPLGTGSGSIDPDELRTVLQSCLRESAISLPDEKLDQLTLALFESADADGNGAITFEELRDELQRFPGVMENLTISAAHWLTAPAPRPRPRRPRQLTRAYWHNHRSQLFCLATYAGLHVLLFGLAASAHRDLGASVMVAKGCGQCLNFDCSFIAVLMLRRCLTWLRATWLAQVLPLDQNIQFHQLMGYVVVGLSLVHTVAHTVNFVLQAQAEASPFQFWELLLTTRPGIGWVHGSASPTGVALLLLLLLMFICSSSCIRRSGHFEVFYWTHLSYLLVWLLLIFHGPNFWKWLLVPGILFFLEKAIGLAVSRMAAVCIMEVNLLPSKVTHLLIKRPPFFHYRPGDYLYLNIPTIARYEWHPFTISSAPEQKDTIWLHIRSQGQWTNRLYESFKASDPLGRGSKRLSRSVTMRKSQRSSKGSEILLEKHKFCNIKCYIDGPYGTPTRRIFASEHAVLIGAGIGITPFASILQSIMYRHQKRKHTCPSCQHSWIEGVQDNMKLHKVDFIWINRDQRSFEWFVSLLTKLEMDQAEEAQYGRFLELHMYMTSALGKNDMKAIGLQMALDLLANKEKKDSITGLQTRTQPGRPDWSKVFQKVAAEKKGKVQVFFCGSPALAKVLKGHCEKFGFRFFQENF
row,SMILES,z-score
1,O=C(O)[C@@H]1[C@@H]2C(=O)N(c3ccccc3)C(=O)[C@@H]2C[C@@H]1Sc1ccccc1,-0.295
2,C=CC[C@@H](OC(=O)Nc1ccc(SC)cc1)c1ccc(O)c(F)c1,-3.25
3,COCCOC(=O)N1C(=O)[C@@]2(c3cc(C#CC4=CCCCC4)ccc31)[C@H](C(=O)Nc1nc3ccccc3s1)[C@H]1C(=O)O[C@H](c3ccccc3)[C@H](c3ccccc3)N1[C@@H]2c1ccc(O)cc1,0.759
4,CC(C)C[C@@H]1NC(=O)[C@@H]2C[C@H](C(=O)NCCCCCCN)[C@H](c3cccc(OCCO)c3)N2C1=O,1.99
5,COCCOC(=O)N1C(=O)[C@@]2(c3cc(C#CCNC(N)=O)ccc31)[C@H](C(N)=O)[C@H]1C(=O)O[C@H](c3ccccc3)[C@H](c3ccccc3)N1[C@@H]2c1ccccc1OCCO,0.198
